Only some compounds are listed: those with a hit (about 6.2% of all), similar ones and a draw of the others.
NTR1 ag: agonists of human neurotensin receptor NTR1; NTR1-U2OS beta-arrestin-GFP spot imaging, agonist mode; activation, % at 20 µM; actives 0.17% (n = 330,000); AID 493036;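 active = activation at or above 40% of the spot to cytoplasm intensity ratio, with at least 20 cells analyzed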
Target sequence (P30989 whole entry, looked up): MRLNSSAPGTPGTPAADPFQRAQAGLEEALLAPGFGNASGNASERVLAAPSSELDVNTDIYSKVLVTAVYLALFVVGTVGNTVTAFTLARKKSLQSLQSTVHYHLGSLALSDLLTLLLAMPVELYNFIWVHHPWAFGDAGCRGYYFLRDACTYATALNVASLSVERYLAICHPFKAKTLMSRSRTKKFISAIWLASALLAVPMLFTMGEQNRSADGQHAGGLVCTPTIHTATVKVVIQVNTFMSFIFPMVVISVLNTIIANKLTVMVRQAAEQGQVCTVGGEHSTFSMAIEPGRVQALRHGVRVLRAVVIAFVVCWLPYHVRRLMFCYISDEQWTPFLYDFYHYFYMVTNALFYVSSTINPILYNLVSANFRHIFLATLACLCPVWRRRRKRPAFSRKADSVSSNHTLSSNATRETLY
AHR activator: activators of human aryl hydrocarbon receptor | AHR-responsive luciferase reporter cells, luminescence | activation, % at 5 µM | actives 2.5% (n = 320,000) | AID 2796; in the data active = activation above about 47%
GRIN3A LBD mod: modulates the human NR3A ligand-binding domain | NR3A LBD differential scanning fluorimetry, Tm shift; 0% = protein alone, 100% = glycine-bound protein | Tm shift relative to glycine control, % at 25 µM | actives 2.5% (n = 340,000) | AID 1259313;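 active = melting temperature shift of at least 10% of the positive control shift, at one fixed dose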
Mot1-301 SUMO: inhibitors of SUMOylation pathway: yeast Mot1-301 growth rescue | growth rescue, % at 18.8 µM | actives 1% (n = 320,000) | S. cerevisiae Mot1-301 growth rescue, ATP luminescence, 38.5C; percent above DMSO median, 100 means doubled;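 active = every valid replicate shows activation above 250% relative to neutral control wells; inactive = the rest, any valid replicate at or below 250%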
Cardio protect: protects H9c2 cardiomyocytes from peroxide injury; H2O2 injury protection, ATPLite, 2 h; protection from H2O2 cell death, % at 20 µM; actives 0.63% (n = 360,000); AID 588492;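 active = compounds giving at least 50% protection of heart cells from peroxide-induced death in the single-dose screen, raw or plate-pattern-corrected value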
AI-2 QS mod: modulates the Vibrio harveyi AI-2 quorum sensing system; AID 2094; actives 0.4% (n = 300,000); Vibrio harveyi JMH597 AI-2 luminescence/OD600 ratio, 9 h; hits give low values; strain lacks LuxN and CqsS sensors; 0 = neutral-control median; activity change, % at 7.5 µM; in the data active = activity change below about -75%, passing the limit was not always enough;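 note: luminescence divided by OD600 gain over 9 h not by final OD600 alone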
A number is an active result; n = inactive; x = no result shown.

SMILES	NTR1 ag	AHR activator	GRIN3A LBD mod	Mot1-301 SUMO	Cardio protect	AI-2 QS mod
C[n+]1c2n(c3ccccc31)N=C(c1ccc(Br)cc1)CS2	n	60	n	n	n	n
CCOc1cc(-c2ccc(N)c(OCC)c2)ccc1N	n	50	n	n	n	n
Cc1ccc(-c2cc(C(=O)N/N=C/c3c(C)nn(-c4ccccc4)c3C)[nH]n2)cc1	x	x	x	x	n	n
COc1ccc(C2CC(c3ccccc3Br)=NN2c2ccc(S(N)(=O)=O)cc2)cc1 (stereo not drawn)	n	x	14	x	n	x
COc1ccc(CNC(=O)COC(=O)c2ccc(F)c(S(=O)(=O)N3CCOCC3)c2)cc1	n	n	n	n	n	x
Nc1ccc(NC(=S)Nc2ccccc2)cc1	x	x	25	n	n	n
CC(=O)Nc1ccc(/C(C)=N/Nc2nc(N3CCOCC3)nc(N3CCOCC3)n2)cc1	n	n	n	n	n	n
O=C(NNC1=Nc2ccccc2SC1)c1ccc(F)cc1	n	74	n	n	n	n
O=C(N/N=C/c1ccccc1)c1n[nH]c2c1CCCC2	n	n	n	n	n	n
O=C(O)CN1C(=O)/C(=C\c2cc(Br)ccc2OCc2ccc(F)cc2)SC1=S	n	n	29	n	n	n
O=C(Nc1nnc(Cc2ccc([N+](=O)[O-])cc2)s1)Nc1ccccc1F	n	n	n	n	n	n
C[C@H](CO)NC(=O)c1[nH]cnc1C(=O)Nc1cccc(Cl)c1	x	x	x	x	n	x
COc1ccc(NC(=O)CCC(=O)c2cccs2)cc1Cl	n	n	n	n	n	n
CCOC(=O)C1CCN(C(=O)COC(=O)/C=C/c2cccc(OC)c2OC)CC1	n	n	14.7	n	n	x
Cc1cc(C)n(CCc2nc(-c3ccc(F)cc3)cs2)n1	n	n	n	n	n	n
CCOC(=O)N1CCc2c(sc(NC(=O)CN3CCOCC3)c2C(=O)Nc2ccccc2)C1	n	n	n	n	50	n
O=C(Cc1ccc(S(=O)(=O)N2CCOCC2)s1)Nc1cc(C(F)(F)F)cc(C(F)(F)F)c1	n	n	17	n	n	x
COc1ccc(CCC(=O)OCC(=O)NC2CCCC2)cc1OC	x	x	x	x	n	x
Cc1ccc(N2C(=O)CC(Sc3cccs3)C2=O)cc1 (stereo not drawn)	n	n	n	320	n	n
Cc1cccn2cc(-c3ccc(Cl)cc3)nc12	n	71.1	n	n	n	n
COc1cccc(N2CCc3c(C)nc4ccc(Cl)cc4c32)c1	x	x	n	n	n	n
O=C(O)CCCC(=O)N1N=C(c2ccccc2)CC1c1ccc2c(c1)OCO2 (stereo not drawn)	n	n	n	n	n	n
Cn1cc([N+](=O)[O-])c(C(=O)Nc2ccc3nc(-c4ccccc4)[nH]c3c2)n1	n	n	n	n	n	n
Cc1ccc(-c2oc3ccccc3c(=O)c2O)cc1	n	n	n	n	74	n
C/C(COc1ccccc1)=N\NC(=O)c1nnn(-c2nonc2N)c1CSc1ccc(C)cc1	x	x	x	x	n	x
SMILES	NTR1 ag	AHR activator	GRIN3A LBD mod	Mot1-301 SUMO	Cardio protect	AI-2 QS mod
Cc1cc(Cl)nc(SCC(=O)c2ccccc2)n1	n	61	n	n	n	n
O=S(=O)(NCC(c1cccs1)N1CCc2ccccc2C1)c1ccccc1 (stereo not drawn)	n	n	14.1	n	n	n
Cc1cc(C)nc(NC(=NCCc2c[nH]c3ccccc23)NC(=O)Nc2cccc([N+](=O)[O-])c2)n1	n	n	n	n	n	n
COc1ccc(C2CC(c3ccccc3C(F)(F)F)=NN2c2ccc(S(N)(=O)=O)cc2)cc1 (stereo not drawn)	n	x	18	x	n	x
CCOc1ccccc1NC(=O)CCC(=O)Nc1nnc(C2CCCCC2)s1	n	n	15	n	n	n
CC(C)CC(N)c1csc(Nc2cnccn2)n1 (stereo not drawn)	x	x	x	x	n	x
COc1ccccc1-c1nc2s/c(=C\c3cccs3)c(=O)n2n1	n	n	n	n	n	n

Assay outcomes from PubChem BioAssay.
